Test results published in PubChem BioAssay.
The source made the active and inactive calls.

Key:
[1] = test system: Plasmodium falciparum Sir2 (PF13_0152, Sir2A); assay: pfSir2 binders on small-molecule microarrays, primary screen, biochemical, small-molecule microarray, 635 nm fluorescence (AID 1098); conditions: small-molecule microarray binding, fluorescence 635 nm; higher = more signal;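 also: score merges spot fluorescence intensity with its signal-to-noise ratio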
[2] = small-molecule microarray binders of probe aDKK1, primary screen, biochemical, biotinylated probe, 635/667 nm fluorescence (AID 1099); conditions: higher = more signal;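 also: score merges 667nm spot fluorescence with signal to noise across triplicate slides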
[3] = small-molecule microarray binders of probe aCHRDL2, primary screen, biochemical, biotinylated probe, 635/667 nm fluorescence (AID 1100); conditions: higher = more signal
[4] = splicing luciferase reporter signal modulators, primary screen, spliceosome inhibition project, cell-based, HEK293, splice +/- reporter (AID 1101); conditions: luminescence, 24 h, higher = more signal, called active from +8 up or from −8 down;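 also: HEK293 cells carrying a splicing-competent luciferase reporter gene; test concentration not given here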
[5] = biological target: Fibroblast growth factor 10 (Homo sapiens) (UniProt O15520); assay: FGF10 binders on small-molecule microarrays, primary screen, biochemical, small-molecule microarray, 635 nm fluorescence (AID 1102); conditions: FGF10 binding, fluorescence 635 nm, higher = more signal
[6] = test system: glycogen synthase kinase-3 (GSK3A per assay name; protocol says GSK3B); assay: GSK3 binders on small-molecule microarrays, primary screen, biochemical, small-molecule microarray, 635 nm fluorescence, GSK3A (AID 1103); conditions: small-molecule microarray binding, fluorescence 635 nm; higher = more signal; also: the record names both GSK3A and GSK3B
[7] = biological target: Epidermal growth factor receptor (Homo sapiens) (UniProt P00533); assay: EGFR binders on small-molecule microarrays, primary screen, biochemical, small-molecule microarray, 635 nm fluorescence (AID 1104); conditions: EGFR binding, higher = more signal;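 also: score merges 667 nm emission intensity with spot signal to noise over triplicate slides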
[8] = biological target: Follistatin-related protein 3 (Homo sapiens) (UniProt O95633); assay: FSTL3 binders on small-molecule microarrays, primary screen, biochemical, small-molecule microarray, 635 nm fluorescence (AID 1105); conditions: FSTL3 binding, higher = more signal;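 also: score merges emission near 667 nm and signal to noise per printed spot across three slides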
[9] = biological target: Dickkopf-related protein 1 (Homo sapiens) (UniProt O94907); assay: DKK1 binders on small-molecule microarrays, primary screen, biochemical, small-molecule microarray, 635 nm fluorescence scan (AID 1106); conditions: DKK1 binding, higher = more signal;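 also: score merges emission near 667 nm with signal to noise over three replicate slides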
[10] = test system: Inhibin beta A chain (activin A); assay: INHBA (activin A) binders on microarrays, primary screen, biochemical, small-molecule microarray, 635 nm fluorescence scan (AID 1107); conditions: small-molecule microarray binding, higher = more signal;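 also: mouse activin A protein probed at 4.33 µg/mL on printed slides; score merges bound-protein fluorescence near 667 nm with spot signal-to-noise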
[11] = test system: Human papillomavirus type 1a protein E7 (residues 44-93); assay: HPV1a E7 fragment binders on microarrays, primary screen, biochemical, small-molecule microarray, residues 44-93, 635 nm fluorescence (AID 1108); conditions: small-molecule microarray binding, fluorescence 635 nm; higher = more signal;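 also: E7 fragment applied at 1 µg/mL in TBST for 1 h at 4 C; score combines spot fluorescence with its signal to noise ratio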
[12] = modulators of HCV replicon luciferase signal, primary screen, HCV replication inhibitor project, Huh7 cells, luciferase reporter (AID 1109); conditions: 48 h, higher = more signal;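 also: huh7 hepatoma cells harbouring a luciferase neomycin HCV replicon reporter; luciferase luminescence as measure of HCV replicon replication; test concentration not given here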
[13] = biological target: Left-right determination factor 2 (Homo sapiens) (UniProt O00292); assay: LEFTY2 binders on small-molecule microarrays, primary screen, biochemical, small-molecule microarray, 635 nm fluorescence scan (AID 1110); conditions: LEFTY2 binding, higher = more signal
[14] = biological target: Calmodulin-1 (Homo sapiens) (UniProt P0DP23); assay: CALM1 binders on microarrays, EGTA buffer, profiling panel, biochemical, small-molecule microarray, Cy5-labelled CALM1 (AID 1111); conditions: Cy5-CALM1 binding fluorescence, higher = more signal;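 also: labelled calmodulin applied in Tris saline Tween buffer holding calcium plus EGTA and DTT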
[15] = biological target: Calmodulin-1 (Homo sapiens) (UniProt P0DP23); assay: calcium-bound CALM1 binders on microarrays, profiling panel, artefact control for SMM control-protein annotation, biochemical, small-molecule microarray, Cy5-labelled CALM1, plus calcium (AID 1112); conditions: Cy5-CALM1 binding fluorescence, higher = more signal;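 also: score merges spot fluorescence with signal to noise from triplicate slides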
[16] = small-molecule microarray binders of probe aWnt5a, primary screen, biochemical, biotinylated probe, 635/667 nm fluorescence (AID 1113); conditions: higher = more signal;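 also: score merges 667 nm fluorescence intensity with signal-to-noise per printed feature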
[17] = small-molecule microarray binders of probe aShh, primary screen, biochemical, biotinylated probe, 635/667 nm fluorescence (AID 1114); conditions: higher = more signal;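 also: probe is biotin-labelled aShh protein from a stem cell growth factor screen; measures binding of labelled protein to compounds printed on the slide; score merges feature fluorescence at 667 nm with signal-to-noise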
[18] = small-molecule microarray binders of probe aNog, primary screen, biochemical, biotinylated probe, 635/667 nm fluorescence (AID 1115); conditions: higher = more signal;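 also: probe is biotinylated aNog protein used at 0.15 µg/mL for 1 h at 4 C; z-score combines 667 nm fluorescence of each spot with its signal to noise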
[19] = biological target: Torsin-1A-interacting protein 1 (Homo sapiens) (UniProt Q5JTV8); assay: LAP1 binders from COS7 cell lysate, primary screen, small-molecule microarray, 635/667 nm fluorescence (AID 1116); conditions: COS7-hLAP1 lysate binding, 635 nm fluorescence, higher = more signal
[20] = biological target: Alpha-bungarotoxin (Bungarus multicinctus) (UniProt P60615); assay: alpha-bungarotoxin binders on microarray, profiling panel, artefact control for SMM control protein annotation, biochemical, small-molecule microarray, Alexa647 label, 635/667 nm fluorescence (AID 1117); conditions: alpha-BTX-A647 binding fluorescence, higher = more signal
Sequence of Alpha-bungarotoxin (Bungarus multicinctus) (P60615 whole entry, looked up): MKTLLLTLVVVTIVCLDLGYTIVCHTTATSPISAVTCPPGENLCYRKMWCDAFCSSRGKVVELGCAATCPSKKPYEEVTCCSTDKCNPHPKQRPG

Sequence of Follistatin-related protein 3 (Homo sapiens) (O95633 whole entry, looked up): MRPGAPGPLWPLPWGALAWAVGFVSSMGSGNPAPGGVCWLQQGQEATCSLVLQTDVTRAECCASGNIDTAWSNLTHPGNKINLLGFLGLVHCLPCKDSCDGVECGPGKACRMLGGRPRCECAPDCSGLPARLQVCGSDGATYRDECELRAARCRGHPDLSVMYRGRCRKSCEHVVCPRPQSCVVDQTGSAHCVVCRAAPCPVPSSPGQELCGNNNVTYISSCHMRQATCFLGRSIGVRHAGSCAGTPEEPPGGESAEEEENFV
Sequence of Dickkopf-related protein 1 (Homo sapiens) (O94907 whole entry, looked up): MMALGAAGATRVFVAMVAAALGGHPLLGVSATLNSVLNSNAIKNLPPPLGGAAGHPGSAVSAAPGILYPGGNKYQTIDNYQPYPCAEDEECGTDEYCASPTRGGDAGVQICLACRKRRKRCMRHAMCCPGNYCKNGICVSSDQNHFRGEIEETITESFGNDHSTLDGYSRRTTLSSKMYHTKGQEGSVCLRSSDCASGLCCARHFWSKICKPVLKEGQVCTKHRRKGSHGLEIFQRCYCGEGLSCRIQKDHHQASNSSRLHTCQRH
Sequence of Left-right determination factor 2 (Homo sapiens) (O00292 whole entry, looked up): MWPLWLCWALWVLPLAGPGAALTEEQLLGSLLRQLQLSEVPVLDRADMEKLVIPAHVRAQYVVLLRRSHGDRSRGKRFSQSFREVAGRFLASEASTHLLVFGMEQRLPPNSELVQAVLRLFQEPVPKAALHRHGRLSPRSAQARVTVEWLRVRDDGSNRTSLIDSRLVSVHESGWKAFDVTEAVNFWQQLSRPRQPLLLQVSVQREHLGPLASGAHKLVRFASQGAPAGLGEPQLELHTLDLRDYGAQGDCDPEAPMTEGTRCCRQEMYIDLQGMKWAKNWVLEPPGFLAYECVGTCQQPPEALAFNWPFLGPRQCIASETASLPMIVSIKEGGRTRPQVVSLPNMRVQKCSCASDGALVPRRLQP
Sequence of Epidermal growth factor receptor (Homo sapiens) (P00533 whole entry, looked up): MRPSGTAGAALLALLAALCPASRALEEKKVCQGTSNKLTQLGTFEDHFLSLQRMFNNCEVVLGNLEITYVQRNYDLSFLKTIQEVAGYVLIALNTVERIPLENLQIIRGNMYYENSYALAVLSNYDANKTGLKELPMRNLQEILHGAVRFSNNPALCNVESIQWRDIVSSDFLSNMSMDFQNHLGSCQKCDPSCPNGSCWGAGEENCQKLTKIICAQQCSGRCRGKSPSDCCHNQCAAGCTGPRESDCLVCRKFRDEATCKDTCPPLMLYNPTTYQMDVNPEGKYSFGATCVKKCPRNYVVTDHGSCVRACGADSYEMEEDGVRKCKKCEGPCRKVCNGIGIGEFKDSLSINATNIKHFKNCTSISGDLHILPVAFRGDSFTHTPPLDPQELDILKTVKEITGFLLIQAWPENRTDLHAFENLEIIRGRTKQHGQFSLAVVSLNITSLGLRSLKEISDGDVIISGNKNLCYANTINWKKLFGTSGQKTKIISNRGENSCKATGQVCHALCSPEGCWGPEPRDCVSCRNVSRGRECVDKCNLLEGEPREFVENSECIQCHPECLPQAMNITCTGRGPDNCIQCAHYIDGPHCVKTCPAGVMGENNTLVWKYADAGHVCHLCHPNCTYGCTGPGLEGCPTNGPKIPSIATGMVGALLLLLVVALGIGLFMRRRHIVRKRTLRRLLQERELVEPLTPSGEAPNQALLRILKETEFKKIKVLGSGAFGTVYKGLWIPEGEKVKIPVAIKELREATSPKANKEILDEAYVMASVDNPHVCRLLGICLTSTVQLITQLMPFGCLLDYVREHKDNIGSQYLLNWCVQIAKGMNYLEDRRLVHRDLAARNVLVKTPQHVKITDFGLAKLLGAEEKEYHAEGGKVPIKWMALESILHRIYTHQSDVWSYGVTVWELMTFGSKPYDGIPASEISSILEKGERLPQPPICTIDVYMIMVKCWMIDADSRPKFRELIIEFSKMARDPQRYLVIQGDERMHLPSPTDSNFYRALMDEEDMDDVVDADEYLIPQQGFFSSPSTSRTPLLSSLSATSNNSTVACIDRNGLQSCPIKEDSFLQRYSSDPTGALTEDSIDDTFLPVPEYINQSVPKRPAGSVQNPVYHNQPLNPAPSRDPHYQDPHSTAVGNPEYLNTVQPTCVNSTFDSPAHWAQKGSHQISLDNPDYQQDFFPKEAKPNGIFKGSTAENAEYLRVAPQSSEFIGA
Sequence of Torsin-1A-interacting protein 1 (Homo sapiens) (Q5JTV8 whole entry, looked up): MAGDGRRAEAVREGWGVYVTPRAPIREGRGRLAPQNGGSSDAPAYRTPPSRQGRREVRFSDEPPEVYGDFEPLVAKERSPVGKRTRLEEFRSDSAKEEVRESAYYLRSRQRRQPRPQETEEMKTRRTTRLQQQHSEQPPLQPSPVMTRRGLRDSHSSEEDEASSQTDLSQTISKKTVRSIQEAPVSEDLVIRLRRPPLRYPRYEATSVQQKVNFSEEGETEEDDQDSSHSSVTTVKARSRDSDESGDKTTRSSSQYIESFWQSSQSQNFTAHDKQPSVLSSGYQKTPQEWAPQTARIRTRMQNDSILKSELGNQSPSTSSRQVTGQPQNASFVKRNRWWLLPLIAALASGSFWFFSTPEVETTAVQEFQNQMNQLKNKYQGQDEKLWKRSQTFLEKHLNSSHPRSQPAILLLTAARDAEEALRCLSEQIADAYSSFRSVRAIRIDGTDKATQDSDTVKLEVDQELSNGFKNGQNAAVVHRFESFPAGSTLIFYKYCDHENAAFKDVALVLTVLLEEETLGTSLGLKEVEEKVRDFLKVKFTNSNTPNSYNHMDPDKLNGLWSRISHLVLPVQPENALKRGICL
Sequence of Fibroblast growth factor 10 (Homo sapiens) (O15520 whole entry, looked up): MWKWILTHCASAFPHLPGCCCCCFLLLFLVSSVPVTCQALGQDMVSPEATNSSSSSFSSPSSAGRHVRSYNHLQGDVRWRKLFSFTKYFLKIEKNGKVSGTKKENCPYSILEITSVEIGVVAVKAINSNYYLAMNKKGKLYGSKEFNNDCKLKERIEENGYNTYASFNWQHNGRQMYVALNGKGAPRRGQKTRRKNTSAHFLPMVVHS

| Compound | composite z-score [1] | composite z-score [2] | composite z-score [3] | z-score [4] | composite z-score [5] | composite z-score [6] | composite z-score [7] | composite z-score [8] | composite z-score [9] | composite z-score [10] | composite z-score [11] | z-score [12] | composite z-score [13] | composite z-score [14] | composite z-score [15] | composite z-score [16] | composite z-score [17] | composite z-score [18] | composite z-score [19] | composite z-score [20] |
| --- | --- | --- | --- | --- | --- | --- | --- | --- | --- | --- | --- | --- | --- | --- | --- | --- | --- | --- | --- | --- |
| CCCNC(=O)OC[C@H]1O[C@H](CCON=C(C)CCC(=O)OC[C@H]2O[C@H](c3ccccc3)C=C[C@@H]2Oc2ccc(OC)cc2)C=C[C@@H]1Oc1ccc(OC)cc1 | 0.452 | -0.183 | -0.207 | 0.358 (inactive) | -0.445 | -1.49 | -0.239 | -0.31 | 0.0289 | 0.844 | -0.996 | -1.17 | -0.126 | -0.449 | -0.678 | -0.0685 | -0.138 | -0.0039 | 0.23 | -0.183 |
| CCOC(=O)[C@H](Cc1ccccc1)NC(=O)CCC1CC(OC(=O)NCc2cccc3ccccc23)CC2(CCCC(COC(=O)NCCC(C)C)O2)O1 (stereo not given in full) | 0.12 | -0.295 | -0.206 | -1.74 (inactive) | 0.143 | -0.448 | -0.135 | 0.133 | -0.096 | 0.388 | -2.01 | -0.134 | 0.215 | 0.56 | -0.29 | -0.13 | 0.0141 | -0.372 | -0.0831 | 1.09 |
| CO[C@@H]1C=CCC(=O)N2CCC[C@H]2C(=O)OC[C@@H](C)C(=O)OC[C@H]1C | 1.1 | -0.21 | -0.822 | -0.497 (inactive) | 0.441 | 0.484 | 0.521 | 1.44 | 1.43 | 0.163 | -0.291 | 0.189 | 0.837 | -0.759 | -1.02 | -0.0896 | -0.0362 | -0.246 | -0.0837 | -0.276 |
| Cc1ccc(S(=O)(=O)NC(CCc2ccccc2)CC(=O)C(C)(C)C)cc1 (stereo not given) | 0.491 | -0.32 | -0.459 | -0.327 (inactive) | 0.465 | 0.667 | 0.589 | 0.758 | 0.661 | -0.114 | 0.52 | -2.04 | 0.445 | -0.0921 | -0.418 | -0.125 | 0.304 | -0.0626 | -0.0055 | 0.369 |
| CC(C)(C)N1C(=O)[C@H]2[C@H]3[C@H](O)C=CC(=O)[C@@H]3CC[C@H]2C1=O | 0.294 | -0.407 | -0.428 | -0.128 (inactive) | 0.429 | 0.695 | 0.437 | 0.711 | 0.715 | -0.214 | 0.264 | 0.133 | 0.296 | 0.0361 | -0.586 | -0.13 | 0.0121 | 0.0637 | -0.288 | 0.0991 |
| CC(C)(C)N1C(=O)[C@H]2[C@H]3[C@H](O)[C@H](O)CC(=NO[C@@H]4O[C@H](CO)[C@@H](O)[C@H](O)[C@H]4O)[C@H]3CC[C@H]2C1=O | 0.0937 | -0.215 | -0.38 | 0.543 (inactive) | 0.16 | -0.524 | 0.408 | 0.487 | 0.639 | 1.35 | 0.518 | -1.13 | 0.4 | -0.653 | -1.12 | -0.0337 | -0.0769 | -0.196 | 0.509 | -0.309 |
| CCOC(=O)[C@H](Cc1ccccc1)NC(=O)CCC1CC(OC(=O)NCCc2ccc(F)cc2)CC2(CCCC(COC(=O)NCCCN3CCCC3=O)O2)O1 (stereo not given in full) | 0.844 | -0.257 | -0.802 | -1.79 (inactive) | 0.767 | 0.843 | 0.478 | 0.69 | 0.493 | -0.103 | 1.35 | -0.427 | 0.612 | 0.566 | -0.043 | -0.0222 | 0.149 | 0.0083 | 0.0166 | 0.261 |
| CC(=O)OC[C@H]1O[C@H](CC=NO[C@H](C)c2cn([C@H](CO)Cc3ccccc3)nn2)C=C[C@@H]1OC(C)=O | 0.95 | -0.154 | -0.357 | 0.67 (inactive) | 0.945 | 0.926 | 0.569 | 0.995 | 1.43 | -0.143 | 1.16 | -0.355 | 0.852 | 0.081 | -0.367 | -0.0231 | -0.0553 | 0.223 | 0.213 | 1.27 |
| CCOC(=O)[C@H](Cc1ccccc1)NC(=O)CCC1CC(OC(=O)NCCc2ccc(F)cc2)CC2(CCCC(COC(=O)NCc3ccccc3)O2)O1 (stereo not given in full) | 0.857 | -0.208 | -0.614 | 0.207 (inactive) | 1.16 | 0.572 | 0.33 | 0.76 | 0.529 | 0.0158 | 1.29 | -0.929 | 0.829 | 0.774 | -0.129 | -0.157 | 1.15 | -0.118 | 0.601 | 0.154 |
| C#CCCCON=C1C[C@@H](O)[C@@H](O)[C@@H]2[C@@H]3C(=O)N(c4ccc(F)cc4F)C(=O)[C@@H]3CC[C@H]12 | 0.87 | -0.177 | -0.86 | -1.35 (inactive) | 0.947 | 0.678 | 0.403 | 0.432 | 0.978 | -0.185 | 0.299 | 0.0534 | 0.358 | -0.353 | -0.693 | -0.006 | -0.0533 | -0.21 | -0.0188 | 0.239 |
| C[C@H]1CC[C@H]2C(=O)O[C@H](COc3ccc(C(C)(C)C)cc3)CN2[C@@H]1c1ccc(Br)cc1 | 0.926 | -0.143 | -0.0663 | 0.134 (inactive) | 0.0311 | 0.102 | -0.0022 | -0.156 | -0.189 | 0.0563 | 0.179 | -0.145 | -0.281 | 1 | 0.101 | -0.139 | -0.0548 | 0.0051 | 0.303 | 1.15 |
| CC(C)CON=C1C[C@@H](O)[C@@H](O)[C@@H]2[C@@H]3C(=O)N(c4cccc(Oc5ccccc5)c4)C(=O)[C@@H]3CC[C@@H]12 | 1.13 | -0.277 | -0.446 | -1.24 (inactive) | 0.746 | 0.789 | 0.368 | 0.348 | 0.195 | -0.163 | 1.35 | 0.251 | 0.374 | 1.05 | -0.426 | 0.0215 | -0.221 | -0.158 | 1.06 | 0.538 |
